Activity calls are given as the source filed them. The calls were made as follows: active = hit-call score of the fitted dose curve at least 0.9, where 1 is the maximum; inactive = score below 0.9.
What was measured:
[1] = APR_HepG2_CellCycleArrest_24hr: Apredica 24-hour HepG2 Assay for Cell Cycle Arrest (AID 2282905); conditions: imaging, actives raise or lower the signal;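 also: cell cycle arrest scored as ratio of 2N to 4N nuclear DNA content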
Method in brief: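 Step one: dose HepG2 with test compounds, 0.39–200 uM, 0.5% DMSO, 24 hr. Step two: fix, permeabilize, stain nuclei with Hoechst 33342. Step three: image six fields per well at 20x, quantify DNA content, fit bidirectionally relative to DMSO.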

[2] = APR_HepG2_NuclearSize_24hr: Apredica 24-hour HepG2 Assay for Nuclear Size (AID 2282907); conditions: high-content imaging, actives raise or lower the signal
Method in brief: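 After fixation and permeabilization, 24-hr-treated HepG2 cells were stained with Hoechst 33342 and imaged on an ArrayScan (20x). Doses spanned 0.39–200 uM in duplicate. Nuclear diameter changes in either direction were fitted relative to 0.5% DMSO controls.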

[3] = APR_HepG2_CellLoss_24hr: Apredica 24-hour HepG2 Assay for Cell Loss (AID 2282908); conditions: high-content imaging;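 as to AC50: fit in both directions so a hit may be cell loss or gain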
Method in brief: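 Duplicate wells received compound at ten concentrations (0.39–200 uM; final DMSO 0.5% v/v). After fixation with formaldehyde, nuclei stained with Hoechst 33342 were imaged at 20x. Loss or gain of cell count was fitted relative to DMSO controls.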

[4] = APR_HepG2_MicrotubuleCSK_24hr: Apredica 24-hour HepG2 Assay for Microtubule CSK Stabilty (AID 2282909); conditions: HepG2 microtubule cytoskeleton imaging, actives raise or lower the signal
Method in brief: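 Microtubule stability is scored from tubulin immunofluorescence in fixed HepG2 cells imaged at 20x. Cells receive ten compound concentrations up to 200 uM for 24 h; taxol and DMSO serve as positive and negative controls.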

[5] = APR_HepG2_MitoticArrest_24hr: Apredica 24-hour HepG2 Assay for Mitotic Arrest (AID 2282910); conditions: high-content imaging, actives raise or lower the signal
Method in brief: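 Treatment lasted 24 hr in the human HepG2 line at 0.39–200 uM, solvent held at 0.5% DMSO. Fixed cells were stained with Hoechst 33342 and anti-phospho-histone H3, imaged at 20x, and analysed by gain- or loss-of-signal fitting against DMSO.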

[6] = APR_HepG2_MitoMembPot_24hr: Apredica 24-hour HepG2 Assay for Mitochondrial Membrane Potential (AID 2282911); conditions: imaging, actives raise or lower the signal
Method in brief: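 HepG2, 24 hr dosing, 10 concentrations 0.39–200 uM, 0.5% DMSO final. Live-cell MitoTracker Red CMXRos 250 nM 30 min, then 3.7% formaldehyde fix. HCS fluorescence imaging, 20x; bidirectional fit vs DMSO baseline.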

[7] = APR_HepG2_MitoMass_24hr: Apredica 24-hour HepG2 Assay for Mitochondrial Mass (AID 2282912); conditions: high-content imaging, actives raise or lower the signal
Method in brief: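 Readout: fluorescence of MitoTracker Red CMXRos (250 nM, added 30 min pre-fixation) in fixed HepG2 cells imaged by HCS. Exposure lasted 24 hr at 0.39–200 uM; increases and decreases were both fitted relative to DMSO.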

[8] = APR_HepG2_p53Act_24hr: Apredica 24-hour HepG2 Assay for p53 Activation (AID 2282913); conditions: high-content imaging, actives raise or lower the signal;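 also: p53 protein immunofluorescence averaged per cell in HepG2 with Hoechst nuclei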
Method in brief: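 Read-out: Cy5 immunofluorescence for p53 in fixed, permeabilized HepG2, imaged by HCS with Hoechst-defined nuclei. Dosing was 24 hr at 0.39–200 uM in 0.5% DMSO. Curves were fitted bidirectionally relative to DMSO.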

[9] = APR_HepG2_CellCycleArrest_72hr: Apredica 72-hour HepG2 Assay for Cell Cycle Arrest (AID 2282914); conditions: high-content imaging, actives raise or lower the signal
Method in brief: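 HepG2, 72 hr exposure, 10-point 0.39–200 uM, duplicate, 0.5% DMSO final. Fix 3.7% formaldehyde 30 min RT, Triton X-100 0.5%, Hoechst 33342 2 ug/mL. ArrayScan 20x, six fields/well; DNA content per nucleus; bidirectional fit vs DMSO.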

[10] = APR_HepG2_CellLoss_72hr: Apredica 72-hour HepG2 Assay for Cell Loss (AID 2282915); conditions: high-content imaging
Method in brief: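 HepG2 cells were exposed for 72 hr to compounds at 0.39–200 uM (ten concentrations, duplicate) in 0.5% v/v final DMSO. Nuclei were stained with Hoechst 33342 after 3.7% formaldehyde fixation, imaged at 20x, and counted; fits bidirectional versus DMSO.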

[11] = APR_HepG2_P-H2AX_72hr: Apredica 72-hour HepG2 Assay for H2AX Phosphorylation (AID 2282916); conditions: imaging, actives raise or lower the signal;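 also: phospho-histone H2A.x immunostain intensity per cell marking DNA damage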
Method in brief: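 Phospho-H2A.x imaging endpoint in HepG2 after 72 hr compound exposure (0.39–200 uM, duplicate wells). Activity derived by bidirectional curve fitting with DMSO as baseline.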

[12] = APR_HepG2_MitoMembPot_72hr: Apredica 72-hour HepG2 Assay for Mitochondrial Membrane Potential (AID 2282917); conditions: imaging, actives raise or lower the signal
Method in brief: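 HepG2 cells exposed 72 h to compounds at 0.39–200 uM (0.5% v/v DMSO, duplicates); MitoTracker Red CMXRos 250 nM loaded 30 min before 3.7% formaldehyde fixation, imaged by HCS fluorescence. Bidirectional fit versus DMSO.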

[13] = APR_HepG2_MitoticArrest_72hr: Apredica 72-hour HepG2 Assay for Mitotic Arrest (AID 2282918); conditions: high-content imaging, actives raise or lower the signal
Method in brief: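 HepG2, 72 hr exposure, 0.39–200 uM in duplicate, 0.5% v/v DMSO final. Formaldehyde-fixed, Triton-permeabilized, anti-phospho-histone H3/FITC plus Hoechst. ArrayScan imaging at 20x; curves fit bidirectionally against DMSO baseline.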

[14] = APR_HepG2_MicrotubuleCSK_72hr: Apredica 72-hour HepG2 Assay for Microtubule CSK Stabilty (AID 2282919); conditions: HepG2 microtubule cytoskeleton, high-content imaging, actives raise or lower the signal
Method in brief: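 Ten-point dosing (0.39–200 uM, 0.5% DMSO) of HepG2 for 72 hr, with taxol as the cytoskeletal positive control. The cells were formaldehyde-fixed and then stained with alpha-tubulin/Cy5 and Hoechst. Imaging at 20x used a −2 um Z offset for tubulin.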

[15] = APR_HepG2_P-H2AX_24hr: Apredica 24-hour HepG2 Assay for H2AX Phosphorylation (AID 2282920); conditions: high-content imaging, actives raise or lower the signal
Method in brief: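 HCS fluorescence imaging of phospho-H2A.x immunostain (with Hoechst 33342 nuclear counterstain) in HepG2 after 24 hr compound exposure; 10 concentrations, 0.39–200 uM, duplicate wells, 0.5% v/v DMSO. Gain or loss of signal fitted relative to DMSO baseline.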

[16] = APR_HepG2_StressKinase_24hr: Apredica 24-hour HepG2 Assay for Stress Kinase (AID 2282922); conditions: HepG2 stress kinase (phospho-c-Jun) imaging, actives raise or lower the signal
Method in brief: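 After 24 hr compound treatment (up to 200 uM, final DMSO 0.5% v/v), HepG2 cells are fixed and multiplex-labeled; phospho-c-Jun intensity is captured by high-content fluorescence imaging and analyzed relative to DMSO.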

[17] = APR_HepG2_p53Act_72hr: Apredica 72-hour HepG2 Assay for p53 Activation (AID 2282923); conditions: high-content imaging, actives raise or lower the signal;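 also: average cellular p53 protein immunofluorescence intensity in HepG2 cells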
Method in brief: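 Fixed-cell p53 staining (sheep primary, Cy5 secondary) measured by fluorescence imaging following 72 hr treatment at 0.39–200 uM in 0.5% DMSO; DMSO served as negative control and baseline.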

[18] = APR_HepG2_MitoMass_72hr: Apredica 72-hour HepG2 Assay for Mitochondrial Mass (AID 2282924); conditions: high-content imaging, actives raise or lower the signal;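 also: MitoTracker Red CMXRos stain intensity per cell imaged as mitochondrial mass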
Method in brief: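 Steps: treat HepG2 72 hr (0.39–200 uM, duplicate wells); load MitoTracker Red CMXRos, 250 nM, 30 min; fix with 3.7% formaldehyde, permeabilise with 0.5% Triton X-100; capture images, nuclei via Hoechst 33342; fit bidirectionally against DMSO.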

[19] = APR_HepG2_NuclearSize_72hr: Apredica 72-hour HepG2 Assay for Nuclear Size (AID 2282925); conditions: high-content imaging, actives raise or lower the signal
Method in brief: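 Compounds (0.39–200 uM, final DMSO 0.5%) were applied to HepG2 for 72 hr. Cells were then formaldehyde-fixed, permeabilized and labelled with Hoechst 33342. Nuclear diameter was quantified from six images per well.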

Measured: AC50

Oc1ccc2ccccc2c1
inactive: all assays above

Clc1cc(Cl)c2c(c1)N=C1CCCCCN1C2
active: [6] 0.0248 µM
inactive: all other assays above

CC[C@@H]1C[C@H](N(Cc2cc(C(F)(F)F)cc(C(F)(F)F)c2)C(C)=O)c2cc(C(F)(F)F)ccc2N1C(=O)OC(C)C
active: [6] 0.0358 µM
inactive: all other assays above

CCCCOC(=O)CC(CC(=O)OCCCC)(OC(C)=O)C(=O)OCCCC
active: [3] 27.7 µM | [6] 70.8 µM | [8] 53.9 µM | [10] 42.5 µM | [11] 56.2 µM | [13] 42 µM | [14] 43.6 µM | [17] 57.9 µM
inactive: all other assays above

O=C(OCCCCCCOC(=O)c1ccccc1)c1ccccc1
inactive: all assays above

c1ccc2ccccc2c1
active: [9] 0.0357 µM | [10] 0.0736 µM | [13] 0.0415 µM | [17] 0.0391 µM | [18] 0.0598 µM
inactive: all other assays above

O=CCCCC=O
inactive: all assays above

CCOC(=O)O[C@H](C)OC(=O)c1ccc2c(c1)cc(C(=O)NC1CCN(C(C)C)CC1)n2Cc1cc(-c2ccc(Cl)s2)on1
inactive: [2] | [9] | [11] | [12] | [13] | [16] | [17] | [18] | [19]
active: [1] 94.5 µM | [3] 9.26 µM | [4] 25 µM | [5] 10.1 µM | [6] 44.4 µM | [7] 167 µM | [8] 94.5 µM | [10] 8.32 µM | [14] 94.5 µM | [15] 94.5 µM

CCCCOC(=O)c1ccc(O)cc1
inactive: all assays above

CCN(CC)C(=O)c1cc(S(=O)(=O)Cc2ccccc2)c(N2CCC(c3ccccc3)CC2)cc1N(CC)CCN(C)C
inactive: [2] | [6] | [16] | [17] | [18] | [19]
active: [1] 75.9 µM | [3] 5.48 µM | [4] 11.1 µM | [5] 1.59 µM | [7] 23.1 µM | [8] 18.6 µM | [9] 3.21 µM | [10] 2.54 µM | [11] 0.876 µM | [12] 1.88 µM | [13] 1.12 µM | [14] 7.7 µM | [15] 1.93 µM

C[C@]12CC[C@@H]3c4ccc(O)cc4CC[C@H]3[C@@H]1CCC2=O
not listed: [8] | [17]
inactive: all other assays above

CC(C)(C)c1cc(/C=C2\SC(N)=NC2=O)cc(C(C)(C)C)c1O
inactive: [2] | [6] | [9] | [12] | [19]
active: [1] 64.9 µM | [3] 53.1 µM | [4] 29.5 µM | [5] 52.3 µM | [7] 32.7 µM | [8] 61.7 µM | [10] 32.4 µM | [11] 41.6 µM | [13] 40.3 µM | [14] 27.4 µM | [15] 55.2 µM | [16] 60 µM | [17] 35.2 µM | [18] 86.1 µM

Oc1ccccc1
inactive: all assays above

OCCO
inactive: all assays above
